Over roughly 33,000 sequences, “E-score (-0.5 to 0.5)” has its median near -0.016; the highest 2% begin near 0.31. The entries come from a sample that favours the highest values as a whole.
molecular target: Cst6 (UniProt P40535); assay: PBM E-score (8-mer binding enrichment) (E-score (-0.5 to 0.5)); higher = stronger / more preferred TF binding; conditions: protein concentration: 200 nM; construct: GST-DNA-binding domain
Procedure: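 Universal 'all 10-mer' protein binding microarrays (Agilent AMADID 015681) probed with GST-tagged S. cerevisiae TFs (full-length or DBD) made by in vitro transcription/translation (PURExpress), about 100-200 nM. Bound TF was detected with fluorescent anti-GST. Each ungapped 8-mer (which stands for itself and its reverse complement) is scored by the PBM enrichment score (E-score), a modified Wilcoxon-Mann-Whitney statistic from -0.5 to +0.5, computed with the Universal PBM Analysis Suite. Scale: above 0.35 generally sequence-specific binding.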

Chain of UniProt P40535 (P40535 whole entry, the tested form may be a part): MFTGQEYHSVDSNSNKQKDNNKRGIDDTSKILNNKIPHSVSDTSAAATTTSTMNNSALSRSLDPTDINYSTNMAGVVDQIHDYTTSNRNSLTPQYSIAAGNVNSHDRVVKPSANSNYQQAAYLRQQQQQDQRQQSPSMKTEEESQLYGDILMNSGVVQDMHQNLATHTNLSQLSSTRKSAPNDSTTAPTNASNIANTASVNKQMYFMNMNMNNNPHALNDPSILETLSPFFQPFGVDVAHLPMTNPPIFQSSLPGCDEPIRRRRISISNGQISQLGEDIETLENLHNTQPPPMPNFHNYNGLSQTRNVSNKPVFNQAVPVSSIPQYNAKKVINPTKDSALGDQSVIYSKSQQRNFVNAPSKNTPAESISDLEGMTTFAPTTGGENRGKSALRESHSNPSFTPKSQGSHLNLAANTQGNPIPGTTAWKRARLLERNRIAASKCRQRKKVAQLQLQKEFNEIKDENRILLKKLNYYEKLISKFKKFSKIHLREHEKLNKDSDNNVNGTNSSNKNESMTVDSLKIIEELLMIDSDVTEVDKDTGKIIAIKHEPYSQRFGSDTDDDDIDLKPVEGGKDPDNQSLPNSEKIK

Sequence | PBM E-score
CCGGCGCA | -0.107
AAATGACG | 0.466
CATCTGAA | 0.037
CGAAGTTA | 0.11
AACAAATA | 0.242
ACATCATC | 0.462
CAGTGTGA | 0.158
GGAAAACC | -0.0924
ATGTGACC | 0.0452
AATGAAAT | 0.37
ACGCCGTC | 0.389
CAAACCCC | -0.178
AGGGACAT | -0.181
GATGTCAC | 0.448
GTCAGTGA | 0.308
ACGGCGCG | 0.381
CAATATAC | -0.0952
CCTCATAG | 0.0666
ACACGGCA | 0.282
CGACGTCC | -0.0701
TCGTATCA | 0.127
CATACGAA | 0.154
GCAGCAGC | -0.133
CTCGAAAC | 0.0781
ACTCGTCA | 0.351

Sequence | PBM E-score
CTGTCGCA | -0.146
CTAGTTCC | 0.0382
CTTACGAA | 0.119
AAAATAAC | 0.178
AAAGCGCT | 0.183
ACATGCAT | 0.0333
AGATGTAA | 0.27
GCATTACA | 0.187
GCGTAATA | 0.296
GAGTCATA | 0.144
GGCGTCAA | 0.263
AGTCAATA | 0.0835
AGTTGCTG | -0.0492
GAACGGCC | -0.183
ACATTGCA | -0.0281
CCCATGAC | 0.336
ACGTCGAG | -0.115
GTCATTTA | 0.368
AAAATAAT | 0.302
TACACAAA | 0.311
TACCCGAA | -0.133
ACTGATGA | 0.173
CCGGTGAC | 0.335
CTGCGGCA | 0.182
ATTTTATA | 0.321

Sequence | PBM E-score
ACATTTCC | 0.13
AACAATAT | 0.37
GAAATTAA | 0.334
ACGAGTAA | 0.141
AATCTGAG | -0.0919
CCGTCACC | 0.411
CACTTACG | 0.351
TACGTACA | 0.336
TACATTAA | 0.19
CGGACGTC | 0.252
AGGCCCAC | -0.378
GCTATGAC | 0.332
CCGTACTC | -0.113
ACGTGACT | 0.00931
TGACGACA | 0.476
ATATTCGA | -0.111
ACGGCACC | 0.391
GTCACTCA | 0.315
AGCTGTGA | 0.135
AACGGTTG | 0.0747
ACCGTGCC | 0.0391
AGTACGTC | 0.205
ACTACCCT | -0.111
AACGTCCC | -0.173
GCTACGTA | 0.213

Sequence | PBM E-score
ATTGGTCG | 0.069
ATCATTAA | 0.28
AATTTTGC | 0.144
GCAATGAC | 0.3
ATAATATC | 0.219
AGTCACGC | -0.07
ATGACATA | 0.45
CGTATGGC | 0.23
GATGAGAC | 0.0611
CATATGAG | 0.0643
GGGCCTGA | -0.239
CATCATGG | 0.249
GGTCACTA | 0.0296
TAAATTAA | 0.127
AGTACTGC | -0.173
CTTTAATA | 0.201
CCGATGAG | -0.087
GTAATAGA | 0.0316
GCATATAA | 0.166
ACGGCGTC | 0.347
AAGTGAAA | 0.193
CATCATAG | 0.326
CCTCGTCG | -0.0925
CAGGACAA | 0.0953
AGCGTCAA | 0.269

Sequence | PBM E-score
CTCACCAA | 0.102
CACGTCAA | 0.366
GTAGCGAC | -0.304
AGAAAACG | 0.168
GGATGCAA | -0.129
CACTAATA | 0.211
AGGATGTA | 0.0787
AGATGATG | 0.346
AAGTCAGT | 0.0407
ACGGCGCT | 0.251
TAAGATAA | 0.159
AGGTAAAT | 0.0678
TAGTGACA | 0.338
ACCATGAC | 0.395
ACTCCGCG | -0.0486
CCAGATAG | -0.0711
GGTACACC | -0.287
CGTTTAAG | 0.0111
ATTTAAAA | 0.258
AGGCTAAC | -0.114
ATTTTCTG | 0.115
CCGCAGCA | 0.0617
ATTATTTA | 0.305
AATTTACG | 0.296
AAATTATA | 0.278

Sequence | PBM E-score
AATATTAT | 0.242
AGTGGCGC | 0.00481
TAACATCA | 0.399
AAGTACCC | -0.275
AGTCATTC | 0.0571
CATGAGGG | -0.142
CATCACCC | 0.308
AAGCGTCC | -0.0893
GCGCTCAA | -0.165
TACTAATA | 0.222
AATTACAT | 0.318
ACGGTCTA | -0.0035
CGGAAATA | 0.155
ATCCAATA | 0.222
CATCTAGA | 0.019
GCCGCGGA | 0.0146
AGCGGAAT | -0.0286
AGGACAAC | 0.0452
CATCATGA | 0.363
ACATCAGG | 0.163
ATTTTATG | 0.248
AGTATGAA | 0.0821
CAACGGCA | 0.094
ATTTCAGC | 0.00693
CATCCAGC | -0.0585

Sequence | PBM E-score
GCTGTCAC | 0.0464
AGACGCCA | -0.108
GACATTGA | 0.096
GTGCCGTA | 0.389
CTAGGATA | -0.125
ACTCATTG | -0.129
TCGGCGCA | 0.071
ACAACCAC | 0.133
CATAAGAA | 0.342
GAAAGCGC | -0.00012
CCGCGTCC | 0.099
AGGGCAAT | -0.0329
TTTATAAA | 0.359
ACTCGCCA | -0.037
GATGATTA | 0.2
AGGAACTC | -0.0807
AGACGAAA | 0.134
GGCGGGCA | -0.0394
GCTTCCTA | -0.0171
GGTACGTA | 0.136
CAAAGGTG | -0.0715
CGTCTACC | -0.0234
ATGATGTA | 0.462
CAATAAAA | 0.165
CGTACGTC | 0.31

From the supplement of paper PMC3334620
